Test results as given in PubChem BioAssay AID504832 (National Center for Advancing Translational Sciences (NCATS), 2011).
Hit rate of the full screen: of about 310,000 compounds, about 18,000 (5.8%) were called active. About 22% were inconclusive and are not listed. Calls follow the shape of the dose curve; as a rule, active = well fitted inhibition curve with a large enough effect; inconclusive = small, poorly fitted or top-dose-only effect, or another doubt; inactive = no such curve, though single readings can be large or run the other way. The full list was thinned out, with actives kept by preference.

assay: Primary qHTS for delayed death inhibitors of the malarial parasite plastid, 48 hour incubation; conditions: P. falciparum luciferase growth in erythrocytes; series mostly up to 28.7 µM; activity change, negative = inhibition: at the top concentration
Summary of the method: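 First compound was added to culture medium, then infected red cells at 0.1% parasitemia and 2% hematocrit (final). After incubation at 37 C under 5% CO2, luciferase detection reagent was dispensed and light output recorded.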
% is scaled to controls: 0 for no effect and ±100 for the full control effect; potency is read from the fitted curve at half-maximal effect.

| Structure (SMILES) | activity change, negative = inhibition | Potency |
| --- | --- | --- |
| O=C(CCNS(=O)(=O)c1cccs1)N1CCN(c2ccc(F)cc2)CC1 | 2.81% (inactive) | – |
| O=c1c([N+](=O)[O-])cccn1Cc1ccc(F)cc1Cl | – | 0.37 µM (active) |
| CCCCN1C(=O)C(C)=C(C)C1OCCc1ccc(OC)c(OC)c1 (stereo unspecified) | 12.2% (inactive) | – |
| O=C(Nc1ccc(S(=O)(=O)Nc2ccccn2)cc1)c1ccccc1 | 16.3% (inactive) | – |
| COc1ccc(/C=N/OCc2ccccc2C#N)c(OC)c1 | 49.3% (inactive) | – |
| CCCCCn1c(=O)[nH]c2cc(C(=O)NCCCN3CCCCC3C)ccc2c1=O (stereo unspecified) | – | 9.28 µM (active) |
| CCN(CC)c1ccc([N+](=O)[O-])c2cccnc12 | 7.92% (inactive) | – |
| CCOc1cccc(-c2nnc(SCC(=O)NC3CC3)n2C)c1 | -5.31% (inactive) | – |
| Cc1ccc(C)c(-c2nnc(NC(=O)CS(=O)(=O)c3ccccc3)o2)c1 | – | 13.1 µM (active) |
| CCCc1nc2ccccc2c(=O)n1/N=C/c1ccc(O)c(O)c1 | 0% (inactive) | – |
| Cc1cc(Nc2ccc(Cl)cc2)nc(N2CCOCC2)n1 | 17.6% (inactive) | – |
| COc1ccc(OC)c(C2N(c3ccccn3)C(=O)C3CCCN32)c1 (stereo unspecified) | 9.65% (inactive) | – |
| O=C(Nc1cccc(C(=O)N2CCCC2)c1)c1ccccc1 | 13.1% (inactive) | – |
| O=C(CSc1nccc(=O)[nH]1)Nc1ccc(N2CCOCC2)c(Cl)c1 | 23.8% (inactive) | – |
| COc1ccc(Cc2nc3ccc(C(=O)N4CCC(N(C)C)C4)cc3o2)cc1 (stereo unspecified) | -3.86% (inactive) | – |
| COC(=O)C1(C)NC(c2ccc(F)cc2)C2C(=O)N(c3ccccc3)C(=O)C21 (stereo unspecified) | -30.6% (inactive) | – |
| COc1ccc(N(CC(=O)N2CCOCC2)S(=O)(=O)c2ccccc2)cc1Cl | -1.91% (inactive) | – |
| CCOc1ccc(NC(=O)COc2ccc(C(=O)N3CCC(C(N)=O)CC3)cc2OC)cc1 | 46.2% (inactive) | – |
| O=C(OCC1OC(Oc2ccc(O)cc2)C(O)C(O)C1O)c1ccccc1 (stereo unspecified) | 7.83% (inactive) | – |
| COc1cc(CN2CCCN(C)CC2)c([N+](=O)[O-])cc1OC | 45% (inactive) | – |
| Cc1nc(-c2ccc(F)cc2)c(CC(=O)N2CCN(S(=O)(=O)c3ccc(F)cc3)CC2)s1 | -11.8% (inactive) | – |

| Structure (SMILES) | activity change, negative = inhibition | Potency |
| --- | --- | --- |
| O=C(NCc1cccc(Cl)c1)C1CCN(c2nnc(N3CCCC3=O)s2)CC1 | 17.1% (inactive) | – |
| CCOC(=O)c1cc(Sc2ccccc2N)cc(C(=O)OCC)n1 | – | 0.147 µM (active) |
| N=c1oc2ccccc2cc1C(=O)NCc1ccccc1 | 23.7% (inactive) | – |
| Cc1cc(C)c(-c2csc(NC(=O)CCCc3nc4ccccc4c(=O)[nH]3)n2)c(C)c1 | – | 0.131 µM (active) |
| CN(CC(=O)Nc1ccc(F)c(F)c1F)C(=O)Cn1cnc2c1c(=O)n(C)c(=O)n2C | 4.25% (inactive) | – |
| Cc1nc([N+](=O)[O-])cn1CC(=O)Nc1ccc(Cl)cc1 | 25.8% (inactive) | – |
| Cc1coc2c1c(C)cc1oc(=O)c(CC(=O)NCC(=O)N[C@H](C(=O)O)C(C)C)c(C)c12 | -9.45% [at 0.00184 µM] (inactive) | – |
| Cc1nc(Cl)c2oc3ccccc3c2n1 | -21% (inactive) | – |
| O=C(CCNS(=O)(=O)c1ccc(Br)cc1)NCC1CCCO1 (stereo unspecified) | 3.4% (inactive) | – |
| Cc1cccc(N(C(=O)c2ccc(CN3CCOCC3)o2)C(C(=O)NC2CCCCC2)c2ccc(F)cc2)c1 (stereo unspecified) | 7.73% (inactive) | – |
| COc1ccc(C)cc1NC(=O)NCCCCc1ccccc1 | – | 14.7 µM (active) |
| O=c1c(-c2ccc3c(c2)OCCO3)c(C(F)(F)F)oc2cc(O)cc(O)c12 | -13.8% (inactive) | – |
| O=C1c2cccc3cccc(c23)C(=O)N1CCCCCc1n[nH]c(=S)o1 | -2.6% (inactive) | – |
| CCOc1ccc(C(=O)NCC(=O)N2CCN(c3ccc(C(F)(F)F)cn3)CC2)cc1 | -12.7% (inactive) | – |
| C=CCOc1ccc(/C=C/C(=O)OCC(=O)NC(C)c2ccc(F)cc2)cc1 (stereo unspecified) | 0% (inactive) | – |
| Cc1ccc(C(=O)N2CCC(n3nccc3NC(=O)Nc3cccc(F)c3)CC2)cn1 | 7.73% (inactive) | – |
| O=C(NNC(=O)c1cccnc1)Nc1ccccc1 | -5.94% (inactive) | – |
| CN(CCNC(=O)c1cc2c(-c3ccccc3F)nn(C)c2s1)C1CCCCC1 | – | 1.65 µM (active) |
| CCCOC(=O)c1[nH]c2c(c1C)C(=O)CC(c1cc(OC)c(OC)c(OC)c1)C2 (stereo unspecified) | – | 1.65 µM (active) |
| CC(=O)c1cccc(NC(=O)C2CCN(C(=O)c3ccccc3Cl)CC2)c1 | 2.74% (inactive) | – |
| O=C(NCCCN1CCOCC1)C1CCCN(S(=O)(=O)N2CCCCC2)C1 (stereo unspecified) | 22.9% (inactive) | – |

| Structure (SMILES) | activity change, negative = inhibition | Potency |
| --- | --- | --- |
| O=[N+]([O-])c1ccc(N/N=C2/CCCCC2c2ccccn2)c([N+](=O)[O-])c1 (stereo unspecified) | 2.85% (inactive) | – |
| CCN(CC)C(=O)c1nc[nH]c1C(=O)N(C)Cc1ccccc1 | 51.8% (inactive) | – |
| Cn1c(=O)n(C)c2cc(S(=O)(=O)N3CCCc4ccccc43)ccc21 | -12.1% (inactive) | – |
| COc1cccc(CNCc2ccc3c(c2)OCO3)c1 | -0.266% (inactive) | – |
| CCOC(=O)c1cnc(-c2ccccc2)nc1Oc1ccc(C)cc1 | – | 3.29 µM (active) |
| COc1ccc(C(=O)/C=C/c2ccc(OC3CSC3)cc2)cc1 | -13% (inactive) | – |
| O=C(Nc1ccc(Cl)cc1)Nc1ccc(Oc2cccnc2)nc1 | 61.4% (inactive) | – |
| COc1cc(C(C(=O)NC2CCCC2)N(C(=O)c2ccco2)c2ccccc2C(C)=O)cc(OC)c1OC (stereo unspecified) | 0% (inactive) | – |
| Cc1ccc(NC(=O)c2c(NC(=O)CCC(=O)O)sc3c2CCCCC3)cc1 | 42.9% (inactive) | – |
| Cc1cccc(NC(=O)c2cccnc2Cl)n1 | 9.63% (inactive) | – |
| COc1ccc(NC(=O)COC(=O)Cn2c(C)nc3ccccc32)cc1OC | 9.03% (inactive) | – |
| Cc1ccc2nc(N3C(=O)C(O)=C(C(=O)c4ccco4)C3c3cccc(O)c3)sc2c1 (stereo unspecified) | 93% (inactive) | – |
| CC1(C)CC(=O)C(C2=NC(C)(C)Cc3ccccc32)=C(O)C1 | -7.07% (inactive) | – |
| Cc1[nH]c2ccccc2c1C(=O)C(C)Sc1nnc(C2CC2)o1 (stereo unspecified) | – | 3.7 µM (active) |
| Cc1cccn2c(=O)c3cc(C(=O)NCC4CCCO4)c(=N)n(Cc4ccc(F)cc4)c3nc12 (stereo unspecified) | – | 9.28 µM (active) |
| O=C(NCCCn1ccnc1)/C(=C\c1ccccc1F)NC(=O)c1ccccc1 | 13.2% (inactive) | – |
| O=C(CCl)NNc1nc(-c2ccccc2)c2cc(Cl)ccc2n1 | 3.75% (inactive) | – |
| Cc1cc(C)c2nc(-c3ccco3)cc(C(=O)O)c2c1 | 37.6% (inactive) | – |
| Cc1onc(-c2c(Cl)cccc2Cl)c1C(=O)NNC(=O)c1c(-c2c(Cl)cccc2Cl)noc1C | – | 8.28 µM (active) |
